Compound activity as filed in PubChem BioAssay.
Anthrax LF prot: Bacillus anthracis LF protease inhibitors, primary screen, biochemical, multiplex microsphere, MLPCN library. Lethal factor (Bacillus anthracis), P15917. multiplex microsphere protease cleavage assay. inhibition, % at 10 µM. actives 0.12% (n = 360,000); also: plate controls were buffer without enzyme for full effect and enzyme alone for no effect
BoNT-F LC inh: BoNT/F light chain protease inhibitors, primary screen, biochemical, flow cytometry, MLPCN library | Multiplex microsphere protease cleavage assay | inhibition, % at 10 µM | actives 0.22% (n = 360,000) | AID 588497, 2011; in the data active = inhibition above about 35%, passing the limit was not always enough; inconclusive = no clear call, values can overlap the other calls; also: plate controls were buffer without enzyme for full effect and enzyme alone for no effect
BoNT A protease: BoNT/A light chain protease inhibitors, primary screen, biochemical, flow cytometry, MLPCN library | actives 0.17% (n = 360,000) | multiplex microsphere protease substrate cleavage | inhibition, % at 10 µM | Botulinum neurotoxin type A light chain protease (Clostridium botulinum A str. ATCC 3502); also: plate controls were buffer without enzyme for full effect and enzyme alone for no effect
TcdB inh: TcdB glycohydrolase inhibitors, primary screen, biochemical, single point, plate reader | actives 0.24% (n = 350,000) | TcdB glycohydrolase enzymatic assay | inhibition, % at 9.99 µM; in the data active = inhibition above about 10%
Bead autofluor: counter-screen for toxin protease inhibitors: compound fluorescence | AID 624483 | actives 3.1% (n = 360,000) | fluorescence intensity (test concentration not listed) | compound autofluorescence counterscreen, microsphere flow cytometry; stronger effect = higher value; in the data active = fluorescence intensity above about 16000; inconclusive = no clear call, values can overlap the other calls
* = called active by the depositor; ? = inconclusive; / = no result shown. Shown is part of a subset that was picked to be rich in hits. Rule as the data show it, unless noted: active = inhibition above about 30%; inconclusive = no clear call, values can overlap the other calls; inactive = below that.

SMILES	Anthrax LF prot	BoNT-F LC inh	BoNT A protease	TcdB inh	Bead autofluor
COc1cccc(NC(=O)N(CCCN2CCOCC2)C(C)c2cc3cccc(OC)c3o2)c1 (stereo unspecified)	-3.5	-1.1	0.3	/	2656
CCn1c(C)cc2c(c1=O)C(c1ccccc1)C(C(=O)OC)=C(N)O2 (stereo unspecified)	-0.2	-1.0	0.0	/	23918*
O=[N+]([O-])c1cccc(CN(CCO)Cc2ccccc2)c1	-1.0	-5.3	-1.4	/	16829*
COc1ccc(OCc2cccc(C(=O)Nc3cc(C)on3)c2)cc1	-0.6	1.8	1.2	/	22339*
CCOC(=O)c1nc(C)n(-c2cc(Cl)ccc2Cl)n1	-0.7	2.1	1.0	/	19905*
O=C(NC1CCCCCCC1)C1c2ccccc2C(=O)N1Cc1ccco1 (stereo unspecified)	0.6	9.4	0.7	/	9541
Cc1ccc(/C=c2/sc3nnc(-c4ccccc4Cl)n3c2=O)o1	-3.4	-2.5	0.0	/	16190*
C[C@H](CO)N1C[C@H](C)[C@@H](CN(C)C)Oc2ccc(NC(=O)Nc3ccc(F)cc3)cc2CC1=O	/	/	/	0.2	/
C[C@H](CO)N1C[C@H](C)[C@H](CN(C)Cc2ccc(C(=O)Nc3ccccc3N)cc2)Oc2ccc(NC(=O)Cc3ccccc3)cc2C1=O	/	/	/	1.2	/
O=C(C[C@H]1C=C[C@H](NC(=O)c2ccccn2)[C@H](CO)O1)NCc1cc(F)cc(F)c1	/	/	/	-3.5	/
O=C(Cc1ccccc1)N/N=C/c1cc(Br)c(Br)o1	2.1	-4.0	?	/	16918*
C[C@H](CO)N1C[C@H](C)[C@@H](CN(C)C(=O)c2cccc(F)c2)Oc2ncc(C3=CCCCC3)cc2C1=O	/	/	/	1.4	/
c1ccc(N2CCN(Cc3ccsc3)CC2)nc1	-3.4	6.3	-0.2	0.5	?
Cc1noc(C)c1S(=O)(=O)N(C)C[C@H]1OCCCC[C@H](C)Oc2ccc(NS(=O)(=O)c3ccccc3)cc2C(=O)N([C@@H](C)CO)C[C@@H]1C	/	/	/	-0.1	/
COCC(=O)Nc1ccc2c(c1)C(=O)N(C)C[C@H](OC)[C@@H](C)CN(CC1CCCCC1)[C@H](C)CO2	/	/	/	0.2	/
Cc1[nH]c2ccccc2c1/C=N/NC(=O)c1cccc(S(=O)(=O)Nc2ccccc2Cl)c1	14.9	-2.7	35.4*	/	13351
CO[C@H]1CN(C)C(=O)c2cc(NC(C)=O)ccc2OC[C@H](C)N(CCc2ccccc2)C[C@H]1C	/	/	/	-2.9	/
CCN1C(=O)/C(=C2/C=CC=CN2C)SC1=S	-2.3	-9.1	-3.4	/	23187*
Cc1noc(C)c1C(=O)Nc1nc(-c2cc(F)ccc2F)cs1	-4.1	2.9	-2.9	3.7	6880
Cc1sc2nc(SCC(=O)C(C)(C)C)n(Cc3ccco3)c(=O)c2c1C	-3.3	-1.2	1.4	/	22551*
COc1ccc(C2C(C(=O)c3sc(C)nc3C)=C(O)C(=O)N2CCCn2ccnc2)cc1OC (stereo unspecified)	-1.1	-1.6	0.5	/	20435*
CO[C@@H]1CN(C)C(=O)c2ccc(NC(=O)c3ccccc3)cc2OC[C@H](C)N(CC2CC2)C[C@H]1C	/	/	/	0.9	/
CC1CCN(CCCn2c(=S)[nH]c3c(sc4ccccc43)c2=O)CC1	-3.2	1.2	0.0	11.5*	3887
Cc1cccc(N(C)S(=O)(=O)c2ccc3[nH]c(=O)c(=O)[nH]c3c2)c1	3.6	-1.2	?	/	16965*
C[C@@H](NC(=O)C[C@H]1CC[C@@H]2[C@H](COC[C@H](O)CN2C(=O)Nc2cc(Cl)cc(Cl)c2)O1)c1ccccc1	/	/	/	-0.7	/
SMILES	Anthrax LF prot	BoNT-F LC inh	BoNT A protease	TcdB inh	Bead autofluor
COc1ccc(NC(=O)N(C)C[C@H]2Oc3c(NS(=O)(=O)c4ccc(OC)cc4)cccc3C(=O)N([C@@H](C)CO)C[C@H]2C)cc1	/	/	/	-0.9	/
COc1ccccc1N1CCN(C(=O)CSc2nc3ccccc3[nH]2)CC1	-1.6	-4.4	-0.5	1.2	11200
c1ccc(-n2nnnc2Sc2n[nH]c(-c3ccncc3)n2)cc1	-2.3	-5.6	-3.4	/	24881*
CC(C)[C@@H]1COCc2cn(nn2)CC[C@H](Cc2ccccc2)C(=O)N1	/	/	/	-0.5	/
CO[C@@H]1CN(C)C(=O)c2ccc(NS(=O)(=O)c3ccccc3C)cc2OC[C@@H](C)NC[C@@H]1C	/	/	/	0.9	/
CCn1nc(C)c(C(=O)Nc2cc(Oc3cc(C)cc(C)c3)cc([N+](=O)[O-])c2)c1C	-1.7	0.9	?	/	22749*
COc1cccc(NC(=O)N[C@@H]2C=C[C@H](CC(=O)N3CCN(C)CC3)O[C@@H]2CO)c1	/	/	/	0.9	/
COc1ccc(S(=O)(=O)Nc2ccc3ccccc3c2)cc1C	1.1	-5.6	-3.8	/	25259*
Cc1ccccc1S(=O)(=O)N1C[C@H](O)COC[C@H]2O[C@@H](CC(=O)NCc3ccccc3Cl)CC[C@@H]21	/	/	/	0.6	/
CN(C(=O)COC(=O)C1CCN(S(=O)(=O)c2cccs2)CC1)C1CCS(=O)(=O)C1 (stereo unspecified)	-2.9	6.1	?	/	20892*
C=CCn1c(O)c(C(C)=NCCc2ccccc2)c(=O)[nH]c1=O	-16.4	14.8	14.1	/	15331
O=[N+]([O-])c1cc(F)c(N2CCOCC2)cc1N1CCCCC1	-1.8	-7.6	-4.6	-2.5	24982*
CN1CCN(Cc2nc3ccccc3n2C)CC1	0.0	1.7	?	/	19606*
CCCCC(=O)C1C(=O)NC(=O)NC1=O	-3.3	3.1	2.1	/	19202*
Nc1ccc2ncccc2c1	-20.5	16.7	?	1.8	17386*
O=C(Nc1ccc(S(=O)(=O)Nc2nccc(C3Cc4ccccc4C(=O)O3)n2)cc1)c1ccccc1 (stereo unspecified)	-2.3	2.5	0.9	/	23166*
Clc1ccc(-n2nnnc2-c2ccccc2)cc1	1.5	-8.1	?	/	17854*
CCOc1ccc(C(=O)NCC2(c3ccccc3)CCOCC2)cc1	-0.9	-13.9	-0.7	0.9	2975
COc1ccc2c(c1)CCc1c(C(=O)N3CCCc4ccccc43)noc1-2	0.6	-6.1	0.4	/	8028
O=C(Nc1ccccc1C(F)(F)F)N1CCCCCC1	8.5	2.7	2.4	/	8624
COc1cccc(OC)c1OCCCSc1nc(C)cc(=O)[nH]1	-0.7	4.2	2.6	/	22471*
Cc1c(Br)cc(-c2nnco2)cc1Br	-1.5	-1.7	-0.3	/	23447*
O=C(Cc1ccccc1)Nc1cccc(N2CCCC2)c1	-8.2	-25.0	?	/	22002*
CN1CCN(C2OC(=O)c3ccccc32)CC1 (stereo unspecified)	0.8	-3.0	-2.3	/	17143*
C[C@H](CO)N1C[C@H](C)[C@H](CN(C)C)Oc2ncc(-c3ccc(F)cc3)cc2C1=O	/	/	/	0.5	/
COc1ccc([C@@H]2[C@H]3C(=O)N(c4cccc(C(F)(F)F)c4)C(=O)[C@H]3ON2C)cc1	-0.8	3.9	1.9	/	21509*
CCN1CC(CNCc2cn(-c3ccc(OC)cc3)nc2-c2ccccc2Cl)CC1=O (stereo unspecified)	-3.2	-7.3	-0.8	10.6*	4417
C[C@H]1CN([C@@H](C)CO)C(=O)c2cc(NC(=O)Cn3cnnn3)ccc2O[C@@H]1CN(C)Cc1ccc(Cl)c(Cl)c1	/	/	/	-12.2	/
C=C(C)C1CC=C(C)/C(=N/NC(=O)COc2ccc(Cl)cc2)C1 (stereo unspecified)	0.4	-1.0	0.4	1.4	2503
